AHR act: AHR activators, primary screen, cell-based, luminescence, luciferase reporter, human | AID 2796, 2010 | Aryl hydrocarbon receptor (Homo sapiens), P35869 | activation, % at 5 µM | 2.5% of 320,000 active | AHR-responsive luciferase reporter cells; in the data active = activation above about 47%;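 note: 0% = vehicle wells and 100% = reference agonist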
PLCb3 inh: human PLC-beta3 inhibitors, primary screen, biochemical, fluorescence; 0.18% of 370,000 active; AID 720704, 2013; 1-phosphatidylinositol 4,5-bisphosphate phosphodiesterase beta-3 (Homo sapiens), Q01970; Purified PLC-beta3, fluorogenic substrate; inhibition, % at 12.2 µM; in the data active = inhibition above about 11%;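 note: 0% = median of compound wells on plate and 100% = full blocker control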
sPLA2-III inh: human group III sPLA2 inhibitors, primary screen, biochemical, QFRET, BODIPY PC-A2 liposome substrate; Group 3 secretory phospholipase A2 (Homo sapiens), Q9NZ20; QFRET BODIPY PC-A2 liposome hydrolysis, fluorescence; inhibition, % at 12.2 µM; 0.56% of 370,000 active; AID 743126, 2013;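 active = inhibition above mean plus 3 SD of compounds lying within the high and low control bounds, cut at about 19% in these data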;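 note: 0% = median of test compound wells and 100% = no enzyme DMSO wells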
HIF act: HIF pathway transcriptional activators, primary screen, cell-based, U2OS HRE-luciferase, luminescence; U2OS HRE-luciferase reporter; normalized: DMSO 0%, desferrioxamine 100%; activation, % at 7.5 µM (by protocol); 0.32% of 300,000 active;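 active = mean activation of at least 10% of the iron chelator positive control signal, with at least half of replicates also reaching 10%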
Yeast superoxide: reduction of superoxide in aged yeast, primary screen, HTS | superoxide response (% of plate mean), % at 10 µM | S. cerevisiae aged cells, superoxide DHE fluorescence; stronger effect = lower value | AID 2690, 2010 | 0.18% of 330,000 active;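 active = superoxide response under a set limit, about three screen SD below normal, cut at about 65% in these data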;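 note: yeast aged for seven days with compound at 30 °C before DHE staining; 100% = average MFI of all compound-treated wells on the plate with controls excluded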
PLC-gamma1 inh: PLC-gamma1 enzyme inhibitors, primary screen, biochemical, fluorescence, purified enzyme | fluorogenic substrate | inhibition, % at 12.2 µM | 0.84% of 370,000 active | AID 720700, 2013; in the data active = inhibition above about 9.5%
CR mimetic CP: superoxide lowering in aged yeast cells, confirmation, cherry picked compounds. shares compounds with Yeast superoxide. S. cerevisiae aging, superoxide DHE fluorescence; stronger effect = lower value. superoxide response (% of plate), % at 10 µM. 1% of 850 active;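 active = superoxide signal below 65% of the plate average of sample wells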;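 note: cells aged with compound for 7 days at 30 degrees C before staining; 100% equals mean DHE fluorescence of all compound wells on the plate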
DHE fluor count: DHE quenching or ROS scavenging interference in aged yeast, artefact control for yeast caloric restriction mimetic project, S. cerevisiae BY4741, flow cytometry; 850 tested, under 10 active; DHE fluorescence; stronger effect = lower value; fluorescence response, % at 10 µM; AID 435000, 2010; shares compounds with Yeast superoxide;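 active = fluorescence response below 15%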;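 note: percent of the mean fluorescence averaged over all compound wells on the plate; lower means stronger quenching of DHE signal or ROS scavenging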
* hit, by the source's call; x = no result given. Hits are enriched below; roughly 3.9% of the tested compounds scored in any of these assays.

SMILES	AHR act	PLCb3 inh	sPLA2-III inh	HIF act	Yeast superoxide	PLC-gamma1 inh	others
O=C(NCCCN1CCCC1=O)Nc1ccccc1Cl	1	-3	2	0	100	4
CNC(=O)c1cc(Nc2nnc(-c3ccc(C)c(S(N)(=O)=O)c3)c3ccccc23)ccc1OC	4	-49	-4	-5	58*	-34	CR mimetic CP=115;DHE fluor count=111
CC(=O)Nc1ccc(S(=O)(=O)N2CCCC2)cc1	-2	-1	-1	-1	101	-11	CR mimetic CP=98;DHE fluor count=115
COC(=O)c1ccc(NC(=O)CSc2nc3ccccc3c(=O)[nH]2)cc1	4	0	-4	0	98	-4
O=C(O)CNC(=O)c1ccccc1NC(=O)c1ccco1	13	-1	-1	x	110	-4
COc1cccc2[nH]c3c(N4CCC(C)CC4)ncnc3c12	60*	-217	3	1	99	-134
C(=N/Nc1nccs1)/c1cccnc1	12	-3	-2	2	103	-5
CC(C)(C)Nc1ncnc2c1cnn2-c1ccccc1	13	-3	1	3	87	0	CR mimetic CP=100;DHE fluor count=95
CC1CCCCN1S(=O)(=O)c1ccc(C(=O)Nc2nnc(C3=COCCO3)o2)cc1 (stereo not given)	1	-6	-18	0	126	-4	CR mimetic CP=94;DHE fluor count=101
O=C(COc1ccc(Br)cc1)NC(=S)Nc1ccccc1N1CCOCC1	6	-9	6	-1	97	2
NC(=S)NNc1ccnc2cc(Cl)ccc12	4	-3	5	-1	101	-3
NS(=O)(=O)c1ccc(CCNC(=O)[C@@H]2CCCN2S(=O)(=O)c2ccccc2F)cc1	-3	4	0	0	100	4
COc1ccccc1Oc1ccc2c(c1)C(=O)N(CC(=O)O)C2=O	0	x	x	-17	40*	x	CR mimetic CP=102;DHE fluor count=91
COc1ccc(S(=O)(=O)N2CC=C(C(=O)NC3CCCC3)CC2)cc1	0	-8	2	0	63*	0	CR mimetic CP=103;DHE fluor count=93
COc1ccc(-c2nc3c(s2)CN(S(C)(=O)=O)CC3)cc1OC	x	-149	18	2	97	-99
CCOc1ccc(NC(=O)CN2CCN(CC(=O)Nc3ccc(OC)cc3OC)CC2)cc1	0	-5	-2	0	62*	0	CR mimetic CP=107;DHE fluor count=106
Cc1cc(Oc2ccc(=O)n(C)n2)nc(SCCOc2ccccc2)n1	0	-4	-5	0	15*	4	CR mimetic CP=107;DHE fluor count=93
COc1ccc(-c2cc(-c3nnc(SCC(=O)Nc4ccc(OCc5ccccc5)cc4)n3N)[nH]n2)cc1	x	2	-3	x	x	0
COc1ccc(CCNc2nc(=S)[nH]c3cc(OC)c(OC)cc23)cc1OC	1	-2	7	0	63*	-2	CR mimetic CP=99;DHE fluor count=97
Cc1occc1C(=O)N1CCCC(CO)(Cc2ccc(F)cc2F)C1 (stereo not given)	-2	-1	4	0	107	6
CN1C(=O)CCC(CCC(=O)O)(c2ccccc2O)C1=O (stereo not given)	-1	-5	5	0	63*	4	CR mimetic CP=103;DHE fluor count=106
COc1ccc(F)cc1S(=O)(=O)Nc1ccc(C)cc1	3	6	-5	0	98	6	CR mimetic CP=103;DHE fluor count=92
O=C(CSc1nnc(-c2cccnc2)n1-c1ccc(Cl)cc1)Nc1ccccc1-c1ccccc1	x	1	-14	x	x	0
COc1ccc2nc3ccccc3nc2c1N	23	-11	12	5	49*	-4	CR mimetic CP=57*;DHE fluor count=94
COc1cc(C(=O)NCCC(=O)NCCCN2CCCCC2C)cc(OC)c1OC (stereo not given)	1	x	x	0	62*	x	CR mimetic CP=123;DHE fluor count=112
O=C(NC(=S)Nc1ccccc1N1CCCCC1)c1ccccc1	33	3	2	0	98	1
FC(F)(F)c1nc2cc3nc4ccccc4[nH]c3cc2n1	55*	-48	0	1	56*	-34	CR mimetic CP=55*;DHE fluor count=94

Compound activity deposited in PubChem by several laboratories.
